# Experimental data: PubChem BioAssay (NCATS)
# Inconclusive results are not listed. A call without a number means that no potency is given here. A number with no mark means an inactive call. Activity calls are given as the source filed them. The call rests on the fitted dose curve; in most records, active means well fitted curve in the direction sought with a large enough effect; inconclusive means small, poorly fitted or top-dose-only effect, or another doubt; inactive means no such curve, though single readings can be large; an effect the other way counts as inactive or inconclusive.
# Legend:
# [1] = target: Rap guanine nucleotide exchange factor 3 (Homo sapiens) (UniProt O95398); test: Confirmatory qHTS for agonist of cAMP-regulated guanine nucleotide exchange factor 3 (EPAC1) (AID 1645881);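 further: EPAC1 catalysed release of BODIPY-GDP from Rap1B seen as fluorescence loss; nearly all actives have a fitted effect of over 75% in size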
# Sequence of Rap guanine nucleotide exchange factor 3 (Homo sapiens) (O95398 whole entry, looked up): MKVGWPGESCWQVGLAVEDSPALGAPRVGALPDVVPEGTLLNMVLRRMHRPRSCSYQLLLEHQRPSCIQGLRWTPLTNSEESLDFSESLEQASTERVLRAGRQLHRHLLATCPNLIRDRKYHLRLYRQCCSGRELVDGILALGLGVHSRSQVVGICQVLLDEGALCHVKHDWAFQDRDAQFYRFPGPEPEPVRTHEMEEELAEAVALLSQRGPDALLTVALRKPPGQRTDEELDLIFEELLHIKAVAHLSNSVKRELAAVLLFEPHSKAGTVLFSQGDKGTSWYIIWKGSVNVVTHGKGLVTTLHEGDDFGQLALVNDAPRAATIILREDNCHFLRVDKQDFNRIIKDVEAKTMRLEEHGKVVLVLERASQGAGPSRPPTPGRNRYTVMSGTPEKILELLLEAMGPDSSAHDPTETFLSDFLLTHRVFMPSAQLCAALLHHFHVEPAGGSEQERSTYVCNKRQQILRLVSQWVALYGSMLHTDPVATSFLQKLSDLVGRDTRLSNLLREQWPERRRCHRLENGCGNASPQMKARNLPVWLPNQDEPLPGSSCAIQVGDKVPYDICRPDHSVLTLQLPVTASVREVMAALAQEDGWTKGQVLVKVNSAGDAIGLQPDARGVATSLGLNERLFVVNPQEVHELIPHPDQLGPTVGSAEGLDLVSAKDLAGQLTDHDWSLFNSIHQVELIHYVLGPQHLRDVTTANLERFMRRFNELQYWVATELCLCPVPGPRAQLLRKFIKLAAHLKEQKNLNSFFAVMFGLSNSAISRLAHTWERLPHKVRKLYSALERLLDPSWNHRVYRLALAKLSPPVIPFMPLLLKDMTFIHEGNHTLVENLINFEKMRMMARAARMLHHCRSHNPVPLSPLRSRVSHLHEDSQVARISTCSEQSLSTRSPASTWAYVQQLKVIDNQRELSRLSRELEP
# [2] = target: Rap guanine nucleotide exchange factor 3 (Homo sapiens) (UniProt O95398); test: Counterscreen qHTS for antagonist of cAMP-regulated guanine nucleotide exchange factor 3 (EPAC1) (AID 1645888);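 further: fluorescence loss as bound BODIPY-GDP is released from Rap1B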
# Outline: (§1)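 Measured: fluorescence of BODIPY-GDP bound to Rap1B, which falls as exchange proceeds. Conditions include 50 uM competing GDP, 5 and 30 min reads, and a later cAMP challenge for antagonist detection.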
# [3] = target: Rap guanine nucleotide exchange factor 3 (Homo sapiens) (UniProt O95398); test: Counterscreen qHTS for agonist of cAMP-regulated guanine nucleotide exchange factor 3 (EPAC1) (AID 1645889); further: nearly all actives have a fitted effect of over 40% in size
# Outline: as §1
# [4] = target: Rap guanine nucleotide exchange factor 4 (Homo sapiens) (UniProt Q8WZA2); test: Confirmatory qHTS for agonist of cAMP-regulated guanine nucleotide exchange factor 4 (EPAC2) (AID 1645884);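 further: nucleotide exchange releases bodipy-GDP from Rap1 and this lowers its fluorescence; nearly all actives have a fitted effect of over 65% in size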; further: potency means the concentration at half of the fitted maximal effect
# Sequence of Rap guanine nucleotide exchange factor 4 (Homo sapiens) (Q8WZA2 whole entry, looked up): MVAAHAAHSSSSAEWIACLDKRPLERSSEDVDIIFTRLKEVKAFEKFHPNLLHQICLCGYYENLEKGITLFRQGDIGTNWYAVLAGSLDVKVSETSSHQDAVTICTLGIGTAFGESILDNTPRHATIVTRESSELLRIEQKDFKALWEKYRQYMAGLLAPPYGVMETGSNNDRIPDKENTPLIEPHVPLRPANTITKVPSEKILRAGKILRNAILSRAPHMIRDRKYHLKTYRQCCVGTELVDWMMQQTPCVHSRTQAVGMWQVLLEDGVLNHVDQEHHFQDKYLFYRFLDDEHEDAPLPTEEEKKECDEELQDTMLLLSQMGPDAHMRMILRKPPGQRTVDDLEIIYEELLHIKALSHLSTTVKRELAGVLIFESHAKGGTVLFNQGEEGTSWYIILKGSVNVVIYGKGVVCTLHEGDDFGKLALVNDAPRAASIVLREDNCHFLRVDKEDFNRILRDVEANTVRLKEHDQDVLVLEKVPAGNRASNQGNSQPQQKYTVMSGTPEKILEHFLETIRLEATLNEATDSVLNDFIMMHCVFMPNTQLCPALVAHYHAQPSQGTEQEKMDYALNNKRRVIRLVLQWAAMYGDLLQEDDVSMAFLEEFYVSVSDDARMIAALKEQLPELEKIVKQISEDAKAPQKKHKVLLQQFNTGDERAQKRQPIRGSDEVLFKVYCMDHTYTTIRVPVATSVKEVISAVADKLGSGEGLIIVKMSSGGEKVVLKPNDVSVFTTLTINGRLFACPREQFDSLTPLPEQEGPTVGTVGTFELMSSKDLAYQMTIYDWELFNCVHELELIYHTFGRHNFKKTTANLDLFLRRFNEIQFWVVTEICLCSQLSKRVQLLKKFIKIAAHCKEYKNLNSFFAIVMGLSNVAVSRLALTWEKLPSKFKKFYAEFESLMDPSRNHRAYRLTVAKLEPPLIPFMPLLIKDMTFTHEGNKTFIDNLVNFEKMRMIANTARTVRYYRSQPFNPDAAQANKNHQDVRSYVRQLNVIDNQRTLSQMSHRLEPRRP
# [5] = target: Rap guanine nucleotide exchange factor 4 (Homo sapiens) (UniProt Q8WZA2); test: Confirmatory qHTS for antagonist of cAMP-regulated guanine nucleotide exchange factor 4 (EPAC2) (AID 1645885); further: nearly all actives have a fitted effect of over 25% in size; further: potency means the concentration at half of the fitted maximal effect
structure (smiles),measurement,setting,value
COc1ccc(C2CC(=O)Oc3cc(OC)c(OC)c(OC)c32)cc1 (configuration not stated),Potency,[1],inactive
same,"activity change, negative = inhibition",[2],-24.9% [at 30.8 µM]
same,activation,[3],20% [at 30.8 µM]
COc1cccc(-c2coc3c(C)c4oc(=O)c(CCC(=O)O)c(C)c4cc23)c1,Potency,[1],inactive
same,Potency,[2],inactive
same,Potency,[3],inactive
COc1cc(/C=C2\SC(=Nc3ccccc3)N(CCc3c[nH]c4ccccc34)C2=O)ccc1OC(C)C(=O)O (configuration not stated),Potency,[4],inactive
same,Potency,[5],inactive
CCC(=O)N1N=C(c2cccs2)CC1c1ccc(C)cc1 (configuration not stated),Potency,[1],inactive
same,Potency,[2],inactive
same,Potency,[3],inactive
CCCC(C(=O)Nc1ccc(S(=O)(=O)Nc2nccs2)cc1)c1ccccc1 (configuration not stated),Potency,[1],inactive
same,"activity change, negative = inhibition",[2],-24.2% [at 30.8 µM]
same,activation,[3],8.61% [at 30.8 µM]
COc1ccc2cc(-c3nc(Cl)c4c5c(sc4n3)CCCC5)c(=O)oc2c1,Potency,[4],inactive
same,Potency,[5],inactive
same,Potency,[2],inactive
CC(=O)N(CCC(Cc1ccccc1)c1ccco1)Cc1ccco1 (configuration not stated),Potency,[1],inactive
same,"activity change, negative = inhibition",[2],-6.33% [at 30.8 µM]
same,activation,[3],32.1% [at 30.8 µM]
CSc1nc(N)c(C(=O)N(c2ccccc2)c2ccccc2)s1,Potency,[1],inactive
same,"activity change, negative = inhibition",[2],-10.5% [at 30.8 µM]
same,activation,[3],22.8% [at 30.8 µM]
CCCC/C=C/[C@H](c1ccccc1)[C@H](CO)Cc1cccnc1,Potency,[1],inactive
same,Potency,[3],inactive
Cc1ccc(N(Cc2ccc([N+](=O)[O-])cc2)C(=O)c2ccco2)cc1C,Potency,[1],inactive
same,Potency,[2],inactive
same,Potency,[3],inactive
COC(=O)c1ccc2nc(-c3ccco3)c(Cc3cccc(F)c3)n2c1,Potency,[1],inactive
same,Potency,[2],inactive
same,Potency,[3],inactive
Nc1nc(N)c2c(ccc3c2ccn3Cc2cccc([N+](=O)[O-])c2)n1,Potency,[4],100 µM (active)
Cc1ccc(S(=O)(=O)CC(=O)c2cc3cccc(C)c3oc2=O)cc1,Potency,[1],inactive
same,Potency,[2],inactive
same,Potency,[3],inactive
CCc1nc2c(OCc3ccc(C(F)(F)F)cc3)cccn2c1N(C)C(=O)C1CC1,Potency,[1],inactive
same,Potency,[3],inactive
O=C(CSc1ncnc2[nH]ncc12)Nc1cccc(Oc2ccccc2)c1,activation,[4],"10.9% [at 17.1 µM, percent relative to cAMP agonist control]"
same,Potency,[5],inactive
COc1ccc2c(c1)C(SCC(=O)NCCc1ccc(Cl)cc1)CC(C)(C)O2 (configuration not stated),activation,[4],"12.3% [at 17.1 µM, percent relative to cAMP agonist control]"
same,Potency,[5],inactive
same,"activity change, negative = inhibition",[2],8.95% [at 30.8 µM]
Cc1nc2c3cc(F)ccc3n(Cc3ccccc3F)c2s1,activation,[4],"1.97% [at 17.1 µM, percent relative to cAMP agonist control]"
same,Potency,[5],inactive
same,"activity change, negative = inhibition",[2],-7.48% [at 30.8 µM]
COc1ccc(CN2C(=O)c3cccnc3C2O)cc1 (configuration not stated),Potency,[1],inactive
same,Potency,[2],inactive
same,Potency,[3],inactive
COc1ccc(CN(C(=O)c2ccco2)c2ccc(C)c(C)c2)cc1,Potency,[1],inactive
same,"activity change, negative = inhibition",[2],-23% [at 30.8 µM]
same,activation,[3],12.3% [at 30.8 µM]
C/[N+]([O-])=C/c1c(OCc2ccccc2)ccc2ccccc12,Potency,[1],inactive
same,Potency,[2],inactive
same,Potency,[3],inactive
COC(/C(=N/O)c1ccc(Cl)cc1)c1ccccc1 (configuration not stated),activation,[4],"9.01% [at 17.1 µM, percent relative to cAMP agonist control]"
same,Potency,[5],inactive
same,"activity change, negative = inhibition",[2],-2% [at 30.8 µM]
CCOc1ccc(N(Cc2ccc(OC)cc2)C(=O)c2ccco2)cc1,Potency,[1],inactive
same,Potency,[3],inactive
C/C(=N\N(Cc1ccccc1)c1ccccc1)c1ccncc1,activation,[4],"-6.71% [at 17.1 µM, percent relative to cAMP agonist control]"
same,Potency,[5],inactive
CCc1nc2c(OCc3ccc(C(F)(F)F)cc3)cccn2c1N(C)C(=O)CC(C)C,Potency,[1],inactive
same,Potency,[3],inactive
COC(=O)c1ccc2nc(-c3ccc(C)cc3)c(Cc3cccc(F)c3)n2c1,Potency,[1],inactive
same,Potency,[3],inactive
COC(=O)c1ccc2nc(-c3cccc(Cl)c3)c(Cc3ccccc3)n2c1,Potency,[1],inactive
same,"activity change, negative = inhibition",[2],-21.2% [at 30.8 µM]
same,activation,[3],15.5% [at 30.8 µM]
Cc1nc2ccccc2c(C)c1C(=O)c1ccccc1,Potency,[1],inactive
same,activation,[3],-2.6% [at 30.8 µM]
CCC(=O)N(CCC(c1ccco1)C(C)C)Cc1ccccc1 (configuration not stated),Potency,[1],inactive
same,Potency,[3],inactive
CC1=CC(=C(C#N)c2nc3ccccc3s2)C=C(C)N1Cc1ccco1,Potency,[4],inactive
same,Potency,[5],inactive
same,Potency,[2],inactive
Cc1cc(C)c(S(=O)(=O)Nc2ccc3c(c2)CCC3)c(C)c1,Potency,[1],inactive
same,Potency,[3],inactive
C/C(=N\O)C(=O)OC1CC(C)CCC1C(C)C (configuration not stated),Potency,[1],inactive
same,Potency,[3],inactive
CCOC(=O)C1Oc2ccccc2C(c2ccc(OC)cc2)=C1C(=O)OC (configuration not stated),Potency,[1],inactive
same,Potency,[3],inactive
CCOC(=O)C1=C(c2ccccc2)c2ccccc2OC1C(=O)OCC (configuration not stated),Potency,[1],inactive
same,"activity change, negative = inhibition",[2],-22.2% [at 30.8 µM]
same,activation,[3],24.5% [at 30.8 µM]
CC(=O)N(CCC(c1ccco1)C(C)C)Cc1ccc(OC(C)C)cc1 (configuration not stated),Potency,[1],inactive
same,Potency,[3],inactive
COC(=O)C1=C(C)N(Cc2ccco2)C(=O)N[C@H]1c1cccc(C(F)(F)F)c1,Potency,[1],inactive
same,Potency,[3],inactive
Cc1ccccc1C1CC(=O)c2ccccc2C1C (configuration not stated),Potency,[1],inactive
same,Potency,[2],inactive
same,Potency,[3],inactive
CCOC(=O)c1c(CC(C)C)csc1NC(C)=O,Potency,[1],inactive
same,Potency,[3],inactive
COc1ccc(S(=O)(=O)Nc2ccc(F)cc2)c(C)c1C,Potency,[4],inactive
same,Potency,[5],5.36 µM (active)
same,Potency,[2],inactive
CC(/C=C1\SC(=S)N(c2ccc(C(=O)O)cc2)C1=O)=C\c1ccccc1,activation,[4],"7.79% [at 17.1 µM, percent relative to cAMP agonist control]"
same,Potency,[5],inactive
same,"activity change, negative = inhibition",[2],1.04% [at 30.8 µM]
same,activation,[3],18.6% [at 30.8 µM]
Cc1cc(=O)n(Cc2ccccc2)c2c1c(C)nn2C,Potency,[4],inactive
same,Potency,[5],inactive
same,Potency,[2],inactive
O=C(c1ccccc1Br)N(Cc1ccccc1)c1ccccc1,activation,[4],"0.0919% [at 17.1 µM, percent relative to cAMP agonist control]"
same,Potency,[5],inactive
same,"activity change, negative = inhibition",[2],-1.15% [at 30.8 µM]
O=C1N(Cc2ccccc2Cl)c2ccccc2C1(O)c1c[nH]c2ccccc12 (configuration not stated),Potency,[4],inactive
same,Potency,[5],inactive
same,Potency,[2],inactive
COc1cc2ccccc2cc1C(=O)NC(=S)Nc1cccc(C(=O)O)c1,activation,[4],"3.08% [at 17.1 µM, percent relative to cAMP agonist control]"
same,Potency,[5],inactive
same,"activity change, negative = inhibition",[2],-9.48% [at 30.8 µM]
same,activation,[3],7.44% [at 30.8 µM]
O=c1oc2c3c(ccc2c2ccccc12)OCN(Cc1cccc(Cl)c1)C3,Potency,[4],inactive
same,Potency,[5],inactive
same,Potency,[2],inactive
same,Potency,[3],inactive
Cn1c(SCC(=O)Nc2cccc(C(=O)O)c2)nnc1-c1cc2cc(Br)ccc2o1,Potency,[4],inactive
same,Potency,[5],inactive
same,Potency,[2],inactive
same,Potency,[3],inactive
COc1ccc(C2Nc3ccccc3-c3cc(C)nn32)c(OC)c1 (configuration not stated),Potency,[4],inactive
same,Potency,[5],inactive
same,Potency,[2],inactive
CC1(C)CC2CC(C)(CN2C(=O)c2cc(-c3ccccc3O)on2)C1 (configuration not stated),activation,[4],"10.5% [at 17.1 µM, percent relative to cAMP agonist control]"
same,Potency,[5],inactive
same,"activity change, negative = inhibition",[2],5.82% [at 30.8 µM]
same,activation,[3],17.1% [at 30.8 µM]
CNc1ccc(/C=C(\CCC(=O)O)c2nc3ccccc3s2)cc1[N+](=O)[O-],activation,[4],"0% [at 17.1 µM, percent relative to cAMP agonist control]"
same,Potency,[5],inactive
same,"activity change, negative = inhibition",[2],-16.8% [at 30.8 µM]
same,activation,[3],19.8% [at 30.8 µM]
COc1cc(/C=C2\CCn3c2nc2cc(C(=O)O)ccc2c3=O)ccc1OC(F)F,Potency,[4],inactive
same,Potency,[5],inactive
same,Potency,[2],inactive
same,Potency,[3],inactive
CCOc1ccc(/C=C2\SC(=S)N(NS(=O)(=O)c3ccccc3)C2=O)cc1OC,Potency,[4],112 µM (active)
same,Potency,[5],37.9 µM (active)
same,Potency,[2],inactive
same,Potency,[3],inactive
O=C(N/N=C/c1ccc(O)c(O)c1)C1c2ccccc2Oc2ccccc21,Potency,[4],inactive
same,Potency,[5],inactive
same,Potency,[2],inactive
COc1ccc(CCn2c(O)cc3nn(-c4nc5ccccc5s4)c(=O)c-3c2C)cc1,Potency,[4],inactive
same,Potency,[5],inactive
same,Potency,[2],inactive
same,Potency,[3],inactive
COc1ccc(OC)c(C2=CC(=O)C[C@H](c3ccc4c(c3)OCO4)C2)c1,activation,[4],"11.2% [at 17.1 µM, percent relative to cAMP agonist control]"
same,Potency,[5],inactive
same,"activity change, negative = inhibition",[2],-6.17% [at 30.8 µM]
Cc1ccc(C(=O)N(Cc2ccco2)Cc2sccc2C)cc1,Potency,[4],inactive
same,Potency,[5],inactive
same,Potency,[2],inactive
Oc1ccc(NCc2cccc(OCc3ccc(F)cc3)c2)cc1,activation,[4],"10.4% [at 17.1 µM, percent relative to cAMP agonist control]"
same,Potency,[5],inactive
same,"activity change, negative = inhibition",[2],-11.4% [at 30.8 µM]
S=c1[nH]nc(-c2cc(-c3ccccc3)n[nH]2)n1/N=C/c1ccc(Cl)c(Cl)c1,activation,[4],"2.21% [at 17.1 µM, percent relative to cAMP agonist control]"
same,Potency,[5],inactive
same,"activity change, negative = inhibition",[2],-11.9% [at 30.8 µM]
same,activation,[3],18.4% [at 30.8 µM]
COc1ccc(C(=O)NCCn2cc(SCC(=O)NCCc3ccc(OC)c(OC)c3)c3ccccc32)cc1,Potency,[4],inactive
same,Potency,[5],inactive
same,Potency,[2],inactive
same,Potency,[3],inactive
Cc1c(CCC(=O)O)c(=O)oc2cc(OCc3ccccc3Br)ccc12,Potency,[4],inactive
same,Potency,[5],84.9 µM (active)
same,Potency,[2],inactive
same,Potency,[3],inactive
O=C(O)c1ccc(N/N=C/c2ccc(-c3ccc(Cl)cc3Cl)o2)cc1,Potency,[4],inactive
same,Potency,[5],inactive
same,Potency,[2],inactive
COc1ccc(CN(Cc2ccco2)C(=O)c2ccccc2F)cc1,Potency,[4],inactive
same,Potency,[5],inactive
same,Potency,[2],inactive
O=C(O)CCN1C(=O)/C(=C\c2cccc(OCC(=O)Nc3ccc(Cl)cc3)c2)SC1=S,Potency,[4],inactive
same,Potency,[5],inactive
same,Potency,[2],inactive
